Where “and” joins values, the source holds several entries; their conditions need not be identical. Identical values can stand only once. The panel holds about 83,000 compounds, 20% with a hit somewhere; the sample as a whole holds those more often.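 A percent growth of 40 corresponds to 60% growth inhibition; 0 means no net growth; -100 means all cells died. Active threshold: below 10.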 Calls of active or inactive are those of the source.
Tested on: TK-10 renal
Assay: NCI-60 one-dose screen, 48 h (100 = growth as untreated, 0 = no growth, -100 = all killed)
Settings: 10 µM unless noted

**Q.** With `CC1CC(=O)N(N(C)C)C2(C#N)C(=O)N=C(N)C12C#N` (centres undefined) as the molecule, how does the growth read?
**A.** Its growth is -31.9% [100 µM] (active) and -94.2% [100 µM] (active).

**Q.** `C=C(C)C(=O)OC1CC2(C)OC(=CC2=O)C(C)CC2OC(=O)C(=C)C12` (centres undefined) was tested. Which growth did it give?
**A.** The growth was -96.8% [100 µM] (active).

**Q.** Which growth does the source give for `O[C@H]1[C@H](O)[C@@H](Cn2nnc(-c3ccccc3)c2-c2ccccc2)OCO[C@@H]1Cn1nnc(-c2ccccc2)c1-c1ccccc1` here?
**A.** The growth was -89.7% [100 µM] (active).

**Q.** Which growth does the source give for `CNc1nc2c(C)ccc3[nH]c(N(C)C)nc3c-2n1` here?
**A.** The growth was 60% [100 µM] (inactive) and 12.5% [100 µM] (inactive).

**Q.** Which growth does the source give for `CCCCCCCCCC(O)CC(=O)c1c(O)cccc1O` (centres undefined) here?
**A.** Its growth is 4.56% [100 µM] (active) and 1.03% [100 µM] (active).

**Q.** Which growth does the source give for `O=C1NC(N/N=C\C(O)C(O)C(O)C(O)CO)=N/C1=C\c1ccc(Cl)cc1` (centres undefined) here?
**A.** The growth was 47.7% [100 µM] (inactive) and -100% [100 µM] (active).

**Q.** How did the growth turn out when `Cc1ccc(/C=N/Nc2cnccn2)s1` was run?
**A.** Its growth is 116% [100 µM] (inactive) and 93% [100 µM] (inactive).

**Q.** `O=C1NC(N/N=C\c2ccccc2)=N/C1=C/c1ccccc1` was tested. Which growth did it give?
**A.** The growth was -49.7% [100 µM] (active) and -77.5% [100 µM] (active).

**Q.** Which growth does the source give for `Cc1ccc(/C=C2/N=C(N/N=C\c3ccccc3)NC2=O)cc1` here?
**A.** The growth was -15.5% [100 µM] (active) and 0.251% [100 µM] (active).

**Q.** With `C=C1C(=O)O[C@H]2C[C@@]3(C)[C@H](O)CCC(=C)[C@@H]3[C@@H](OC(C)=O)[C@H]12` as the molecule, how does the growth read?
**A.** Its growth is -98% [100 µM] (active) and -95.5% [100 µM] (active).

**Q.** For `CCOc1cc2c(cc1O)C=C[C@@H]1[C@@H]2CC[C@]2(C)[C@@H](O)CC[C@@H]12`, which growth is on record?
**A.** The growth was -4.09% [100 µM] (active) and -100% [100 µM] (active).

**Q.** Which growth does the source give for `COc1c(OC)c(OC)c2c(c1OC)c(=O)c1ccccc1n2C` here?
**A.** The growth was 87.4% [100 µM] (inactive) and 35% [100 µM] (inactive).

**Q.** `CO/C(N)=C(\C#N)N=Cc1ccc2ccccc2c1` was tested. Which growth did it give?
**A.** Its growth is 12.8% [100 µM] (inactive) and -44.8% [100 µM] (active).

**Q.** Which growth does the source give for `COc1cc(Oc2c(C)c(Cl)c(OC)c(Cl)c2OC)c2c(c1Cl)COC2=O` here?
**A.** The growth was 20.3% [100 µM] (inactive) and 9.52% [100 µM] (active).

**Q.** For `C=CC1=C(C)C2=NC1=CC1=NC(=C(CC)/C1=C\O)C=C1N=C3C(=C1C)C(=O)[C@H](C(=O)OC)C3=C1NC(=C2)[C@@H](C)[C@@H]1CCC(=O)O`, which growth is on record?
**A.** Its growth is 3.23% [100 µM] (active) and 7.05% [100 µM] (active).

**Q.** For `COc1ccc2c(C)cc(N/N=C/c3ccc(C)s3)nc2c1`, which growth is on record?
**A.** Its growth is -66.6% [100 µM] (active) and -100% [100 µM] (active).

**Q.** With `CC(C)CCCC(C)[C@H]1CC[C@H]2[C@@H]3CC[C@H]4C[C@@H](CCC=C(c5cc(Cl)c(O)c(C(=O)O)c5)c5cc(Cl)c(O)c(C(=O)O)c5)CC[C@]4(C)[C@H]3CC[C@]12C` (some centres undefined) (tested in a mixture with another compound) as the molecule, how does the growth read?
**A.** The growth was 179% [50 µM] (inactive) and 2.06% [50 µM] (active).

**Q.** Which growth does the source give for `CSc1nc(Br)nc2ncn(C3CC(Oc4ccc(C)cc4)C(COc4ccc(C)cc4)O3)c12` (centres undefined) here?
**A.** The growth was 111% [100 µM] (inactive) and -100% [100 µM] (active).

**Q.** For `COc1cc2c(cc1C1COc3cc4occc4cc3C1=O)OCO2` (centres undefined), which growth is on record?
**A.** The growth was 88.2% [100 µM] (inactive) and 80.4% [100 µM] (inactive).

**Q.** `COC(=O)/C=C\C(C#N)(C#N)N=Cc1ccsc1` was tested. Which growth did it give?
**A.** Its growth is -98.5% [100 µM] (active) and -84.4% [100 µM] (active).

**Q.** For `C/C=C1\NC(=O)[C@H]2CSSCCC=C[C@H](CC(=O)N[C@H](C(C)C)C(=O)N2)OC(=O)[C@H](C(C)C)NC1=O`, which growth is on record?
**A.** The growth was -93% [0.1 µM] (active) and -98.3% [0.1 µM] (active).

**Q.** With `CCCCC1C(=O)N(c2ccc(S(=O)(=O)Nc3ccccn3)cc2)N(c2ccc(O)c(C(=O)O)c2)C1=O` (centres undefined) as the molecule, how does the growth read?
**A.** Its growth is 102% [100 µM] (inactive) and 94.2% [100 µM] (inactive).

**Q.** With `O=C1c2ccccc2-c2c1c1ccccc1c(=O)n2-c1cccnc1` as the molecule, how does the growth read?
**A.** Its growth is 59.8% [100 µM] (inactive) and -34% [100 µM] (active).

**Q.** `COc1ccc(OC)c(N(CN2C(=O)CCC2C(=O)O)C(C)=O)c1` (centres undefined) was tested. Which growth did it give?
**A.** Its growth is 78.2% [100 µM] (inactive) and 103% [100 µM] (inactive).
